# Source: PubChem BioAssay AID1987 (The Scripps Research Institute Molecular Screening Center, 2009)
# Screen size: about 320,000 compounds; about 560 (0.17%) were called active.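 How the source made its calls: active means inhibition above the campaign's mean inhibition across all tested compounds plus 3 SD (cut at about 9.5% in these data); inactive means the rest.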 For the sample, actives were picked, then their nearest neighbours and some compounds at random.
# Target: Serine/threonine-protein phosphatase 5 (Homo sapiens) (UniProt P53041)
# Experiment: PP5 phosphatase inhibitors, primary screen, biochemical, fluorescence (AID 1987);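 further: 0% = DMSO only and 100% = 100 µM cantharidin control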
# Conditions: purified PP5c, OMFP substrate fluorescence; at 6.7 µM; active compounds read high
# Serine/threonine-protein phosphatase 5 (Homo sapiens), sequence (P53041 whole entry, looked up): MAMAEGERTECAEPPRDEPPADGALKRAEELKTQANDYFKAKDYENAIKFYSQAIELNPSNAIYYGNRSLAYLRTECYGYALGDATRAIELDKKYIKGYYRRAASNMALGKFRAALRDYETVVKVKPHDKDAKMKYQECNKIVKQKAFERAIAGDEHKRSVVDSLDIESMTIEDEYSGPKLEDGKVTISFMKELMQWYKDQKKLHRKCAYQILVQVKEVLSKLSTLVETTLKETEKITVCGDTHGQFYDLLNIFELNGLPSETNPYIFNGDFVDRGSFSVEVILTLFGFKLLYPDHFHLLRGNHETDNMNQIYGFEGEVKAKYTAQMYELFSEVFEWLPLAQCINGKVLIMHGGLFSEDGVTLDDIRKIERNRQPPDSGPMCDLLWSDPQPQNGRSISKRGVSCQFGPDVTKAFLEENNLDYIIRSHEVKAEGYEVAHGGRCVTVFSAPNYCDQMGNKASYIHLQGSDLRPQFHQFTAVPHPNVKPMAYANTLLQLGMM
row,SMILES,inhibition
1,CC(=O)c1c(C)[nH]c(C(=O)Nc2cc(S(=O)(=O)N(C)C)ccc2C)c1C,3.8% (inactive)
2,Cc1cc(N2CCCC2=O)cc(C)c1S(N)(=O)=O,0.58% (inactive)
3,NNC(=O)c1oc2nc(-c3ccccc3)cc(-c3ccco3)c2c1N,-0.37% (inactive)
4,CCNc1nc(NC(C)C)nc(N2CC(=O)N(CC(=O)OCC)C2=N)n1,-0.1% (inactive)
5,Cc1noc(C)c1C(=O)N(CC(=O)NC1CCCC1)Cc1ccccc1F,0.94% (inactive)
6,COc1ccc(CNc2c(CO)cnc3c2cnn3C)cc1,0.82% (inactive)
7,CC1(C)O[C@@H]2[C@H](O1)[C@@H](COS(=O)(=O)O)O[C@H]2n1cnc2c(=O)[nH]cnc21,0.9% (inactive)
8,COc1ccc(OC)c(C(=O)c2coc3ccc(OC)cc23)c1,3.44% (inactive)
9,CC(C)C[C@H](NC(=O)C1CC(=O)N(c2ccc3c(c2)OCCO3)C1)C(=O)NC1CCCC1 (stereo partly drawn),-0.77% (inactive)
10,Cn1c(CC(=O)Nc2ccc(F)cc2)nnc1SCC(=O)NC1CCCCC1,1.34% (inactive)
11,COc1ccc(NC(=O)COC(=O)CNC(=O)C2CCCCC2)cc1,-1.03% (inactive)
12,COc1ccc(NC(=O)C2C3CCC(O3)C2C(=O)O)cc1OC (stereo not drawn),76.2% (active)
13,COc1cccc(OC)c1CN(C)C(=O)c1cnccc1C(F)(F)F,0.42% (inactive)
14,O=C(Cc1ccccc1Cl)N1CCOCC1,-1.76% (inactive)
15,CCCCCC1CCC(c2nnc(SCC(C)=O)o2)CC1 (stereo not drawn),2.41% (inactive)
16,O=C(CSc1n[nH]c(=O)n1-c1ccccc1)Nc1ccccc1C(F)(F)F,1.79% (inactive)
17,CCc1c(O)nc(SCC(=O)Nc2ccccc2)n(C(C)CC)c1=O (stereo not drawn),4.45% (inactive)
18,O=C(N=C1SC2CS(=O)(=O)CC2N1c1cc(Cl)ccc1Cl)C1CC1 (stereo not drawn),-1.21% (inactive)
19,CC1(OC(=O)C2CCCC2)C(=O)C=C2C=C(c3ccc(C#N)cc3)OC=C2C1=O (stereo not drawn),-1.54% (inactive)
20,COc1ccc(NC(=O)CNC(=O)Cc2ccccc2)cc1OC,-2.46% (inactive)

row,SMILES,inhibition
1,Cc1ccc(CN2CCN(Cc3cccc(C)n3)CC2CCO)cc1 (stereo not drawn),0.2% (inactive)
2,CCOC(=O)N1CCN(Cc2oc(CO)cc(=O)c2O)CC1,3.28% (inactive)
3,COc1ccc(NC(=S)SC)cc1OC,3.15% (inactive)
4,O=C1[C@H]2[C@@H](c3ccc(F)cc3)N3C(=O)N(c4ccc(C(F)(F)F)cc4)C(=O)[C@@]3(Cc3ccccc3)[C@H]2C(=O)N1C1CCCCC1,5.23% (inactive)
5,CCOc1cnc(-c2c(-c3ccccc3Cl)noc2C)o1,3.98% (inactive)
6,O=Cc1c(Nc2ccccc2Cl)nc2ccccn2c1=O,-0.13% (inactive)
7,COc1ccccc1NS(=O)(=O)c1ccc(C)c(C(=O)NCC(c2ccco2)N(C)C)c1 (stereo not drawn),-1.06% (inactive)
8,FC(F)(F)c1ccc2nnc(-c3c(Cl)cccc3Cl)n2c1,-1.13% (inactive)
9,CSCc1ccc(C(=O)Nc2cc(C)cc(C)c2)cc1,-1.23% (inactive)
10,O=C(Nc1ccccc1)C1CC(=O)n2c(nc3ccccc32)N1 (stereo not drawn),-0.67% (inactive)
11,Nc1nnc(SCC(=O)NCC(=O)Nc2ccc(F)c(F)c2F)s1,-0.64% (inactive)
12,COc1ccc(CCNC(=S)NC(=O)/C=C/c2ccc(C)cc2)cc1OC,1.62% (inactive)
13,COCCCNC(=O)C1CC(=O)N(CCc2ccc(F)cc2)C1 (stereo not drawn),-1.89% (inactive)
14,COCCN(C(=O)COC(=O)Cc1cccc(OC)c1)c1c(N)n(Cc2ccccc2)c(=O)[nH]c1=O,-0.76% (inactive)
15,COCCNC(=O)c1ccc2c(c1)ncn2-c1ccc(C)c(Cl)c1,-2.87% (inactive)
16,CN1CCN(C(=O)Cn2c(C(F)(F)F)nc3ccccc32)CC1,0.08% (inactive)
17,CN(CC(=O)Nc1ccccc1Cl)C(=O)COc1cccc2c1OC(C)(C)C2,1.31% (inactive)
18,COc1ccccc1NC(=O)COC(=O)COc1ccccc1F,2.17% (inactive)
19,Nc1nc(SCC(=O)NN(c2ccccc2)c2ccccc2)n[nH]1,-0.37% (inactive)
20,COc1ccc(-c2cc(=O)oc3cc(OC(C)C(=O)Nc4ccc(CN5CCOCC5)cc4)ccc23)cc1 (stereo not drawn),4.28% (inactive)

row,SMILES,inhibition
1,COC(=O)c1cc(NC(=O)C2C3C=CC(C3)C2C(=O)O)cc(C(=O)OC)c1 (stereo not drawn),1.39% (inactive)
2,Cc1sc(NC(=O)C2C3CCC(O3)C2C(=O)O)c(C(=O)OC(C)C)c1-c1ccc(Cl)cc1 (stereo not drawn),15.1% (active)
3,C/C(N)=C(/C#N)C(=O)COC(=O)c1cc(-c2ccc(C)cc2)nc2ccccc12,3.74% (inactive)
4,C[C@H](NC(=O)c1[nH]cnc1C(=O)Nc1nccs1)c1ccccc1,1.13% (inactive)
5,CC1(C)CC(=O)C=C(NCCCN2CCCC2=O)C1,-3.07% (inactive)
6,O=C(CCn1nnnc1CN1CCOCC1)N1CCC(c2ccccc2Cl)C1 (stereo not drawn),0.07% (inactive)
7,O=C(O)c1cc(S(=O)(=O)Nc2ccc3cn[nH]c3c2)ccc1Br,4.94% (inactive)
8,COc1cccc(CNC(=O)CCC2CCCN(C(=O)c3cc(C)[nH]n3)C2)c1 (stereo not drawn),-3.1% (inactive)
9,COC(=O)CCCC1=CC2=CC(=O)C(C)(OC(=O)c3cccs3)C(=O)C2=CN1CC1CC1 (stereo not drawn),5.3% (inactive)
10,Nc1nc(Sc2ncccc2[N+](=O)[O-])n[nH]1,1.94% (inactive)
11,NCCCC[C@@H]1NC(=O)[C@H](CCC(=O)O)NC(=O)c2cc([N+](=O)[O-])cc(I)c2NCC[C@@H](C(N)=O)NC1=O,4.27% (inactive)
12,O=C(O)c1cccc2c1C(=O)N(C1CCCCC1)C2,1.97% (inactive)
13,O=S1(=O)CC/C(=N\Nc2ccc(F)cc2)c2ccsc21,1.6% (inactive)
14,CCN1C(=O)[C@H]2[C@@H](c3ccc(SC4CCCCC4)c(OC)c3)N[C@@](Cc3ccccc3)(C(=O)OC)[C@H]2C1=O,2.69% (inactive)
15,CCC(C)Sc1nc(C)nc2c1c(=O)n(C)c(=O)n2C (stereo not drawn),2.18% (inactive)
16,Cc1nc(CNS(=O)(=O)c2cc([N+](=O)[O-])ccc2C)cs1,-0.47% (inactive)
17,CC1CC(C)(C)n2c(O)c(N=NC(N)=S)c3cccc1c32 (stereo not drawn),3.55% (inactive)
18,Cc1nnc(SCC(=O)Nc2ncc3c(n2)CC(C)(C)CC3=O)s1,2.93% (inactive)
